Inconclusive results are not listed. The source made the active and inactive calls. Calls come from the whole dose curve.
Each compound was assayed against cAMP-dependent protein kinase catalytic subunit alpha (Homo sapiens) (UniProt P17612) (assay: Protein Kinase A (PKA-HiBiT) SDR gain of signal screen). Settings: PKA-HiBiT structural dynamics response (SDR), luminescence gain of signal; series mostly up to 32.9 µM; activity change, positive = signal gain: at the top concentration.
From the text: National Center for Advancing Translational Sciences (NCATS),
National Institute of Health (NIH), Maryland
Discovery and optimization of novel protein-binding ligands underlies many of the methods and applications of biology, drug discovery, clinical diagnostics, and environmental toxicology. Assays for detecting the interaction of, for example, a molecule with a macromolecular target also referred to here as the target of interest (TOI) is dependent on a compatible output technology. Depending on the nature and knowledge surrounding the TOI, whether a receptor, enzyme, regulatory subunit or scaffold, or a sequence-defined nucleic acid folded into a complex tertiary structure, assay strategies can vary widely.
Here we exploit ligand-biased changes in the structural dynamics of the target protein to control reporter alpha complementation allowing a non-competitive, non-functional, non-separation measure of ligand-target interaction.
Using a chemical library of >1,200 compounds enriched for scaffolds known to be associated with the inhibition of firefly luciferase (FLuc) activity (PubChem AIDs 2309) we first illustrate and compare the Structural Dynamics Response (SDR) assay vs. the standard functional FLuc enzyme assay (2). Secondly, we show the specificity and sensitivity of the SDR for the Abelson tyrosine kinase (ABL1) compared to the serine/threonine protein kinase A, using an enriched chemical library of 128 compounds selected, in part, for activity annotated with ABL1 kinase activity using the Pharos database (3).
(1) A. S. Dixon et al., NanoLuc Complementation Reporter Optimized for Accurate Measurement of Protein Interactions in Cells. ACS Chem Biol 11, 400-408 (2016).
Chemistry & Biology, 19, 1060 - 1072 (2012).
(3) K. J. Kelleher et al., Pharos 2023: an integrated resource for the understudied human proteome. Nucleic Acids Res 51, D1405-D1416 (2023).
PROTOCOL TABLE (as described by Inglese J, Shamu CE and Guy RK. 2007)
SEQUENCE No. (e.g., 1, 2, 3, etc.); […] (e.g., C. elegans, Compounds, Incubation, Read, etc.); VALUE and DESCRIPTION.
1. Reagent. Dispense 4 uL PKA-N-HiBiT enzyme per well at a final enzyme concentration of 10 nM in buffer into columns 2-48 of four replicate Greiner 1536-well white,solid bottom high base, medium plates per assay. Dispense respective buffer without enzyme at 4 uL/well in column 1 of assay plates using BioRaptr 2.
2. Compounds. Library compounds added at 23 nL/well by pin transfer. DMSO neutral control and H-89 positive control added at 25 nL/well, transfer by Mosquito dispenser.
3. Incubation. Incubate enzyme and compounds at room temperature for 30 min, protect from light.
4. Reagent. (SDR assay) Add 3 uL/well of Nano-Glo HiBiT reagent (Promega) to assay plates.
5. Incubation. (SDR assay) Incubate enzyme solution HiBiT reagent at room temperature for 10 min, protected from light.
6. Detector. (SDR assay) Luminescence measured using CCD-based camera (ViewLux) with settings as follows: Exposure, 1 sec; Gain, High; Speed, Slow; Binning, 2X.

Activity change, positive = signal gain, inactive:
O=C(NOCC(O)CO)c1cc(Br)c(F)c(F)c1Nc1ccc(I)cc1F (stereo not given) -34.9%
Cc1cc(NC(=O)c2ccc(C)c(Nc3nccc(-c4cccnc4)n3)c2)cc(-n2cnc(C)c2)c1 -7.69%
Cc1cc(O)c2c(c1)C(=O)c1cc(O)cc(O)c1C2=O -17%
Cc1cccc(C)c1-n1c(=O)c2cnc(Nc3ccc(N4CCN(C)CC4)cc3)nc2n2c3ccccc3nc12 -44.7%
COc1cc(N2CCN(C)CC2)ccc1Nc1nc(N)c(C(=O)c2c(Cl)cccc2Cl)s1 -3.27%
COc1cc(NC(=O)c2cccc(-n3cc(NC(=O)Nc4cccc(C)c4)cn3)c2)cc(OC)c1OC 1.34%
Cc1cn(-c2cc(F)cc(NC(=O)c3ccc(C)c(Nc4nccc(-c5cccnc5)n4)c3)c2)cn1 -14.2%
CCn1c(=O)c(-c2ccc(Cl)cc2Cl)cc2cnc(Nc3ccc(N4CCNCC4)c(F)c3)nc21 15.1%
COc1cc2nccc(Oc3ccc(NC(=O)Nc4ccc(F)cc4F)c(F)c3)c2cc1OC 5.98%
Cc1ccc(NC(=O)c2ccc(CN3CCN(C)CC3)cc2)cc1Nc1nc(-c2cccnc2)cs1 5.21%
COc1cc2c(Oc3ccc4[nH]c(C)cc4c3F)ncnc2cc1OCCCN1CCCC1 5.25%
CCN1/C(=C\C(C)=O)Sc2ccc(OC)cc21 8.08%
CC(C)(C)n1nc(-c2cccc3ccccc23)c2c(N)ncnc21 9.35%
CN1CCN(CCCNc2ncc(Cl)c(-c3cc4c(C(=O)NC5CC5)cccc4s3)n2)CC1 -4.3%
CCCCNc1ncc2c(-c3ccc(S(=O)(=O)N4CCOCC4)cc3)nn(C3CCC(O)CC3)c2n1 (stereo not given) 15.8%
Cc1nc(NC(=O)N2CCC[C@H]2C(N)=O)sc1-c1ccnc(C(C)(C)C(F)(F)F)c1 -0.666%
C#Cc1cccc(Nc2ncnc3cc4c(cc23)OCCOCCOCCO4)c1 4.44%
Cc1cn(-c2cccc(NC(=O)c3ccc(C)c(Nc4nccc(-c5cccnc5)n4)c3)c2)cn1 -0.576%
Cc1c(Cl)cccc1S(=O)(=O)Nc1nc(NCCc2ccccc2)nc2c1CN(Cc1ccccc1)CC2 -13.3%
CN1CCN(C2CCC(n3cc(-c4ccc(Oc5ccccc5)cc4)c4c(N)ncnc43)CC2)CC1 (stereo not given) -10.5%
CNS(=O)(=O)c1ccc2c(c1)/C(=C/c1[nH]c3c(c1CCCN1CCN(C)CC1)CCCC3)C(=O)N2 -31.7%
Nc1ncc(-c2cnn(CCO)c2)c2scc(-c3ccc(NC(=O)Nc4cccc(F)c4)cc3)c12 3.77%
CCNC(=O)Nc1ccc(-c2nc3c(c(N4CCOC[C@@H]4C)n2)CCN(c2ncccn2)C3)cc1 2.32%
N#Cc1ccc2ncnc(NCCc3ccccc3)c2c1 -3.27%
Cc1cc(F)ccc1-c1nc(NCCN=C(N)NC#N)nc2c1ccc(=O)n2-c1c(F)cccc1F 4.31%
Cc1cc(Nc2ncc3cc(-c4c(Cl)cccc4Cl)c(=O)n(C)c3n2)ccc1F -18.3%
CCCCCCCCCCCCc1ccc(S(=O)(=O)Nc2nncs2)cc1 -1.75%
Cn1sc(=O)n(Cc2ccccc2)c1=O 0.648%
CNC(=O)c1ccccc1Nc1nc(Nc2ccc(N3CCOCC3)cc2OC)ncc1Cl 19.9%
Cc1ccc(-n2nc(C(C)(C)C)cc2NC(=O)NCc2cc(F)ccc2Oc2ccc3c(cnn3CCO)c2)cc1 -20.1%
Cc1[nH]c2ccccc2c1C1=C(NCCc2ccc(F)cc2)C(=O)N(C)C1=O -30.9%
COc1ccc(S(=O)(=O)N(C(C)=O)c2ccccc2/C=C/c2cc[n+]([O-])cc2)cc1 5.77%
COc1ccccc1-c1c[nH]c2ncc(-c3cncc(C(=O)N(C)C)c3)cc12 14.2%
Cc1nc2ccc(-n3ncc(C(=O)c4cc5ccccc5[nH]4)c3N)cc2[nH]1 4.86%
COC(=O)Nc1ccc(-c2nc(N3CCOCC3)c3cnn(C4CCN(C(=O)OC)CC4)c3n2)cc1 6.1%

Potency, active:
Cc1[nH]nc2ncc(C(=O)N3CCC[C@H]3c3ccc(Cl)cc3)cc12 12.4 µM
CC[C@@](C)(Nc1ccnc(-c2c[nH]c3ncccc23)n1)C(=O)NCC(F)(F)F 12 µM
c1cc(-c2cc(C3CCNCC3)[nH]n2)ccn1 3.62 µM
Oc1ccc(-c2ccc(-c3cc(Nc4cccc(CNC5CC5)c4)n[nH]3)cc2)c(O)c1 10.7 µM
Nc1nc(Nc2ccc(S(N)(=O)=O)cc2)n(C(=S)Nc2c(F)cccc2F)n1 11.1 µM

Source: PubChem BioAssay AID1963322 (National Center for Advancing Translational Sciences (NCATS), 2024)
